Assay outcomes as filed in PubChem BioAssay.
An excerpt weighted towards active compounds, which were near 4% of everything screened.
esBAF inh = SWI/SNF esBAF complex inhibition. mouse ES cells, Bmi1-luciferase knock-in reporter, 24 h; 100% = twice the neutral-well signal. reporter increase, % at 12.5 µM. 350,000 compounds, 2% hits. AID 602393; in the data active = activation above about 40%; inconclusive = no clear call, values can overlap the other calls;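 also: a rise in the Bmi1 reporter signal indicates esBAF inhibition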
Wnt act = activators of Wnt/beta-catenin signaling; Wnt/beta-catenin reporter cell assay, activator, plate reader; activation, % at 9.35 µM; 300,000 compounds, 1.2% hits; AID 743398; in the data active = activation above about 30%, passing the limit was not always enough; inconclusive = no clear call, values can overlap the other calls
MITF TRPM1 HTS = increases MITF-driven TRPM1 promoter luciferase signal. activation, % at 12.5 µM. SK-MEL-5 TRPM1-promoter luciferase, 24 h; % of positive control, neutral wells = 0. AID 588334. 300,000 compounds, 0.75% hits;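 active = mean activation of at least 80% with every replicate also reaching 80%; inconclusive = mean reaches 80% but some replicate falls short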
MITF TRPM1 inh = MITF TRPM1 promoter inhibition in SK-MEL-5 cells; 330,000 compounds, 0.83% hits; SK-MEL-5 TRPM1 promoter luciferase, 24 h; inhibition, % at 12.5 µM; AID 488899;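 active = mean inhibition across replicates of 60% or more, whatever share of single replicates reaches that level; inconclusive = some that reach 60%, reason not given; inactive = mean inhibition across replicates below 60%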
PAX8 reporter = lowers PAX8-driven luciferase in RMG-I cells; 360,000 compounds, 1.2% hits; RMG-I TPO-luciferase reporter, SteadyGlo, 24 h; inhibition, % at 12.6 µM;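 active = mean replicate inhibition at least 60% with every replicate also reaching 60%; inconclusive = only one of the two criteria is met; inactive = mean below 60% and not all replicates reaching 60%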;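 also: luciferase light reporting Pax8 driven TPO promoter activity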
EWS-Fli block = blocks EWS/Fli oncoprotein-driven transcription. A673 NR0B1-luciferase reporter, viability-normalised. inhibition, % at 12.6 µM. 350,000 compounds, 0.67% hits. AID 651661;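 active = mean inhibition of at least 50% after viability correction, with every replicate also passing that limit; inconclusive = mean reaches 50% but only one of two replicates passes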;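 also: firefly luciferase signal divided by Alamar Blue viability fluorescence both relative to DMSO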
Each line names hits and unclear results; the compound was inactive in the other large screens.

COc1cc(NC(C)CCCN)c2ncccc2c1 (stereo unspecified)	PAX8 reporter 65.9
Cc1n[nH]c(=S)n1/N=C/c1cccc(OCc2ccccc2)c1	none (no result: esBAF inh)
COC(=O)C[C@@H]1CC[C@H]2[C@@H](COC[C@@H](O)CN2C(=O)Nc2ccccc2OC)O1	none (no result: Wnt act, MITF TRPM1 HTS, MITF TRPM1 inh)
O=C(C[C@@H]1C[C@@H]2c3cc(NC(=O)NC4CCCC4)ccc3O[C@@H]2[C@@H](CO)O1)NCc1ccccn1	none (no result: esBAF inh, Wnt act, MITF TRPM1 HTS, MITF TRPM1 inh)
COc1ccc(S(=O)(=O)Nc2ccc3c(c2)C(=O)N([C@H](C)CO)C[C@@H](C)[C@H](CN(C)Cc2ccc(Cl)c(Cl)c2)OCCCC[C@@H](C)O3)cc1	PAX8 reporter 66.3 (no result: Wnt act, MITF TRPM1 HTS, MITF TRPM1 inh)
CCC(=O)Nc1ccc2c(c1)ncn2-c1ccc(C)cc1	esBAF inh 49
COc1ccc(S(=O)(=O)Nc2ccc3c(c2)C(=O)N([C@@H](C)CO)C[C@H](C)[C@H](CN(C)C(=O)NC2CCCCC2)OCCCC[C@@H](C)O3)cc1	none (no result: Wnt act, MITF TRPM1 HTS, MITF TRPM1 inh)
Cc1ccccc1S(=O)(=O)/N=C(/Nc1c(C)n(C)n(-c2ccccc2)c1=O)c1ccccc1	none
COc1ccc(C(=O)Oc2c(CN3CCOCC3)cc(Cl)c3cccnc23)cc1	none (no result: Wnt act, PAX8 reporter, EWS-Fli block)
COC(=O)Cc1csc(Nc2ccccc2Cl)n1	esBAF inh 54, MITF TRPM1 HTS 94
Cn1c(NC(=S)Nc2ccccc2)nc2ccccc21	Wnt act 41 (no result: esBAF inh, EWS-Fli block)
COc1ccc(C(=O)Nc2ccc3ccccc3n2)cc1OC	esBAF inh 70
COc1cc2[nH]c(=O)n3nc(-c4ccccc4)nc3c2cc1OC	none (no result: esBAF inh, Wnt act, MITF TRPM1 HTS, PAX8 reporter, EWS-Fli block)
CCC1(C)Cc2c(sc3nc(SC)n(Cc4ccccc4)c(=O)c23)CO1 (stereo unspecified)	esBAF inh 59 (no result: Wnt act, PAX8 reporter, EWS-Fli block)
COc1ccc(OC)c(S(=O)(=O)N/N=C\c2ccc3c(c2)OCO3)c1	esBAF inh 47
Nc1c(-c2cccc([N+](=O)[O-])c2)nc2ccccn12	esBAF inh 59.0
Cc1nn(-c2cccc([N+](=O)[O-])c2)c(N)c1-c1ccccc1	esBAF inh 66, MITF TRPM1 HTS 92
O=C(Nc1cccc2ccccc12)N1CC=C(c2ccccc2)CC1	none (no result: Wnt act, EWS-Fli block)
O=C(CCc1ccccc1)NCC(=O)N/N=C/c1ccc2c(c1)OCO2	none (no result: esBAF inh)
O=C(COC(=O)c1n[nH]c2ccccc12)Nc1ccccc1F	esBAF inh 123
Cc1ccc(S(=O)(=O)N[C@@H]2CC[C@@H](CCNC(=O)c3ccc4c(c3)OCO4)O[C@H]2CO)cc1	none (no result: Wnt act, MITF TRPM1 HTS, MITF TRPM1 inh)
COc1ccc(NC(=O)N(C)C[C@@H]2Oc3ccc(NC(=O)Nc4ccccc4)cc3C(=O)N([C@@H](C)CO)C[C@H]2C)cc1	none (no result: Wnt act, MITF TRPM1 HTS, MITF TRPM1 inh)
CN1C(=O)c2cc(NS(=O)(=O)c3ccc(Cl)cc3)ccc2OC[C@@H]2O[C@H](CC(=O)N3CCc4ccccc4C3)CC[C@H]21	none (no result: Wnt act, MITF TRPM1 HTS, MITF TRPM1 inh)
CO[C@@H]1CN(C)C(=O)c2cc(NS(=O)(=O)c3ccccc3)ccc2OC[C@@H](C)N(Cc2nccs2)C[C@H]1C	none (no result: Wnt act, MITF TRPM1 HTS, MITF TRPM1 inh)
COc1ccc(CCC(=O)N/N=C/c2ccc3c(c2)OCO3)cc1	esBAF inh 56
COC(=O)Cn1c(C)nc2c(sc3nc(C)cc(C)c32)c1=O	esBAF inh inconclusive, MITF TRPM1 HTS 90.9 (no result: Wnt act, PAX8 reporter, EWS-Fli block)
CCC(=O)N1CC[C@@H]2[C@H]1c1cc(-c3ccccc3F)ccc1N(C)[C@@H]2CO	none (no result: Wnt act, MITF TRPM1 HTS, MITF TRPM1 inh)
CC1CCc2sc(C(=O)NC(C)C3CCCO3)cc2C1 (stereo unspecified)	none (no result: esBAF inh)
CCN=c1scc(-c2ccco2)n1/N=C/c1ccc(OC)c(O)c1	esBAF inh 54, Wnt act 40 (no result: PAX8 reporter)
COc1ccc(S(=O)(=O)Nc2ccc3c(c2)C(=O)N([C@@H](C)CO)C[C@@H](C)[C@@H](CN(C)Cc2ccc(C(F)(F)F)cc2)OCCCC[C@@H](C)O3)cc1	PAX8 reporter 104.9 (no result: Wnt act, MITF TRPM1 HTS, MITF TRPM1 inh)
Nc1ccc(-c2nnc(-c3ccc(N)cc3)o2)cc1	Wnt act 35, MITF TRPM1 HTS 99
Cc1cc(Cl)c2oc(C(=O)N3CCOCC3)c(C)c2c1	esBAF inh 67 (no result: MITF TRPM1 HTS, MITF TRPM1 inh)
O=[N+]([O-])c1ccc(F)cc1OCc1nc(-c2cccs2)no1	MITF TRPM1 HTS inconclusive (no result: esBAF inh)
Cc1noc(C)c1S(=O)(=O)N(C)C[C@@H]1OCCCC[C@@H](C)Oc2ccc(NS(=O)(=O)c3ccc(Cl)cc3)cc2C(=O)N([C@@H](C)CO)C[C@@H]1C	none (no result: Wnt act, MITF TRPM1 HTS, MITF TRPM1 inh)
C[C@@H]1CCCCO[C@@H](CN(C)Cc2ccc(Cl)c(Cl)c2)[C@H](C)CN([C@@H](C)CO)C(=O)c2cc(NC(=O)NC3CCCCC3)ccc2O1	PAX8 reporter 68.4 (no result: Wnt act, MITF TRPM1 HTS, MITF TRPM1 inh)
Brc1ccc(-c2nc(-c3ccccn3)no2)o1	none (no result: Wnt act, PAX8 reporter, EWS-Fli block)
C#Cc1ccc([C@@H]2C=C(C(=O)Nc3ccccc3)O[C@H](OCc3ccc(CO)cc3)C2)cc1	none (no result: esBAF inh, Wnt act, MITF TRPM1 HTS, MITF TRPM1 inh)
CCS(=O)(=O)N1CC(=O)N2[C@H](CO)[C@@H](c3ccc(-c4ccccc4F)cc3)[C@H]2C1	PAX8 reporter 81 (no result: esBAF inh, Wnt act, MITF TRPM1 HTS, MITF TRPM1 inh)
CCCCNC(=O)C1CC(c2cccc(F)c2)=NO1 (stereo unspecified)	esBAF inh 85, Wnt act 32, MITF TRPM1 HTS 89
COc1ccc(S(=O)(=O)Nc2ccc3c(c2)C(=O)N([C@H](C)CO)C[C@@H](C)[C@@H](CN(C)Cc2ccc(C(F)(F)F)cc2)OCCCC[C@@H](C)O3)cc1	PAX8 reporter 109.6 (no result: Wnt act, MITF TRPM1 HTS, MITF TRPM1 inh)
